The text below walks through data of PubChem BioAssay (NCATS).

Each structure is given as a SMILES string. Results filed as inconclusive are left out. Active and inactive are the calls of the source. Unless noted, calls come from the whole dose curve; as a rule, active = well fitted inhibition curve with a large enough effect; inconclusive = small, poorly fitted or top-dose-only effect; inactive = flat fitted curve, though single readings scatter.

Assay [1] can be described thus: qHTS drug screen for cell cycle checkpoint inhibitors in PARPi-resistant BRCA-mutant ovarian cancer cell lines. (AID 1963452; calls by dose curve). To be noted: PEO1/OlaR viability, CellTiter-Glo luminescence, 96 h, stronger effect = lower value. In short, it runs like this:
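PEO1, PEO4 and PEO1/OlaR ovarian cancer cells, 600 per well, exposed 96 h at 37C to a dilution series. Viability read by CellTiter-Glo luminescence, normalized to DMSO and empty wells; activity summarized as Z-AUC.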

Assay [2] can be described thus: qHTS for identification of novel therapeutic agents for treatment of microphthalmiaassociated transcription factor (MiT) renal cell carcinoma (RCC) (AID 1963991; calls by dose curve; note: potency is the fitted concentration of half-maximal effect). To be noted: CellTiter-Glo, 48 h; for z-score: stronger effect = lower value. In short, it runs like this: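 Viability of three TFE3-fusion renal carcinoma lines measured by CellTiter-Glo after 48 h treatment with each of 1912 compounds at 11 concentrations. Responses scaled between DMSO (100%) and empty wells (0%) before curve fitting.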

A short description of assay [3]: qHTS profiling for inhibitors of Plasmodium falciparum proliferation (AID 504749).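 For activity, negative = inhibition: 0% = DMSO vehicle and full inhibition = artemisinin control.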 Note: nearly all actives have a fitted effect of over 60% in size. Note: potency is the fitted concentration of half-maximal effect. To be noted: P. falciparum in erythrocytes, SYBR Green DNA, 72 h, at 28.7 µM (top of the series). The gist of the method: (§1)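 Infected RBCs, 0.3% parasitemia/2.5% Hct final; cpd 72 h, 37 C, 5% CO2; lysis buffer with saponin/triton/SYBR Green I, o/n RT dark; FI 485/535; norm. to artemisinin (0.29 uM) and DMSO.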

Assay [4] has as its system 3D7. The description is as above. To be noted: P. falciparum in erythrocytes, SYBR Green DNA, 72 h; series mostly up to 28.7 µM. In short, it runs like this:
as §1

Assay [5] concerns 7G8. The assay is described as above. To be noted: P. falciparum in erythrocytes, SYBR Green DNA, 72 h; series mostly up to 28.7 µM. The gist of the method:
as §1

In assay [6] the test system is AA1029. Described as above. To be noted: P. falciparum in erythrocytes, SYBR Green DNA, 72 h; series mostly up to 28.7 µM. The gist of the method: as §1
The test system of assay [7] is ATS189. The assay is described as above. To be noted: P. falciparum in erythrocytes, SYBR Green DNA, 72 h; series mostly up to 28.7 µM. In short, it runs like this: as §1
The test system of assay [8] is ATS95. The assay is described as above. To be noted: P. falciparum in erythrocytes, SYBR Green DNA, 72 h; series mostly up to 28.7 µM. The gist of the method: as §1
Assay [9] has as its system C2A. The assay is described as above. The following applies: P. falciparum in erythrocytes, SYBR Green DNA, 72 h; series mostly up to 28.7 µM. The gist of the method: as §1
The subject of assay [10] is CP185. Described as above. The following applies: P. falciparum in erythrocytes, SYBR Green DNA, 72 h; series mostly up to 28.7 µM. In short, it runs like this:
as §1

Assay [11] concerns CP191. Described as above. The following applies: P. falciparum in erythrocytes, SYBR Green DNA, 72 h; series mostly up to 28.7 µM. The gist of the method:
as §1

In assay [12] the test system is CP192. Described as above. To be noted: P. falciparum in erythrocytes, SYBR Green DNA, 72 h; series mostly up to 28.7 µM. The gist of the method:
as §1

Assay [13] deals with CP194. The description is as above. To be noted: P. falciparum in erythrocytes, SYBR Green DNA, 72 h; series mostly up to 28.7 µM. The gist of the method:
as §1

In assay [14] the test system is CP201. Described as above. The following applies: P. falciparum in erythrocytes, SYBR Green DNA, 72 h; series mostly up to 28.7 µM. The gist of the method: as §1
Assay [15] concerns AS120. The assay is described as above. To be noted: P. falciparum in erythrocytes, SYBR Green DNA, 72 h; series mostly up to 28.7 µM. The gist of the method: as §1
The mark [16] stands for this setting: measured here: PEO1 parental Z-AUC.
The mark [17] stands for this setting: TFE3-RCC UOK109 viability, measured here: UOK109 Z-AUC.
The mark [18] stands for this setting: TFE3-RCC viability, measured here: UOK124 Z-AUC.
[19] abbreviates: TFE3-RCC viability, measured here: UOK145 Z-AUC.

Consider `CC(c1cc2ccccc2s1)N(O)C(N)=O` (stereo unspecified), for which the Z-AUC is -0.588 (inactive) in [1], -0.0331 in assay [1] (setting [16]) and -0.638 in assay [1] (measured here: PEO4 Z-AUC). Further, the z-score in assay [2] (setting [17]) was 0.403; in assay [2] (setting [18]) it was 0.701; in assay [2] (setting [19]), 0.104. The activity, negative = inhibition in assay [3] (parasite line A) is 3.01% (inactive); in assay [3] (parasite line B) it was -4.79% (inactive). The Potency entry in assay [4], in [5], in assay [6], in assay [7], in assay [8] and in [9] was “inactive” each time. Besides, the Potency result in [10], in [11], in assay [12] and in [13] was “inactive” throughout. The call in [14] was inactive.
Consider `CNC(=O)c1ccc(C)c(-n2c(C)cc(OCc3ccc(F)cc3F)c(Br)c2=O)c1`, for which the Z-AUC in assay [1] is -0.231 (inactive); in assay [1] (setting [16]), -0.585; in assay [1] (measured here: PEO4 Z-AUC) it was -0.46. In addition, the z-score was 0.451 in [2] (setting [17]), 1.43 in assay [2] (setting [18]) and 0.519 in [2] (setting [19]).
As to `C#Cc1cccc(Nc2ncnc3cc(OCCOC)c(OCCOC)cc23)c1`, the Z-AUC was -0.425 (inactive) in assay [1], -1.02 in [1] (setting [16]) and -0.978 in [1] (measured here: PEO4 Z-AUC). Besides, the Potency is 0.0526 µM (active) in [2] (TFE3-RCC UOK109 viability, active = Z-AUC below -0.8 in all three lines); 8.91 µM (active) in assay [4]; 11.2 µM (active) in assay [5]; 8.91 µM (active) in [6]; 11.2 µM (active) in assay [15]. The figures for the z-score in assay [2] (setting [17]), in assay [2] (setting [18]) and in assay [2] (setting [19]) were -2.56, -1.06 and -1.55, respectively. In addition, the Potency result in assay [10] and in [12] was “inactive” throughout.
As for `N[C@@H]1CONC1=O`, the Z-AUC in assay [1] was -0.0127 (inactive); in assay [1] (setting [16]), 1.55; in assay [1] (measured here: PEO4 Z-AUC), 1.43. Also, the z-score in assay [2] (setting [17]) is 0.394; in assay [2] (setting [18]), 0.295; in [2] (setting [19]) it was 0.675. The results for the activity, negative = inhibition in assay [3] (parasite line A) and in [3] (parasite line B) were -21% (inactive) and -17% (inactive), respectively. Further, the Potency entry in [4], in assay [5], in assay [6], in [15], in assay [7] and in assay [8] was “inactive” in each case. Moreover, the Potency entry in [9], in assay [10], in assay [11], in assay [12] and in [13] was “inactive” throughout. The call in assay [14] was inactive.
As for `NC(=O)C1CCCc2c1[nH]c1ccc(Cl)cc21` (stereo unspecified), the results for the Z-AUC in [1], in assay [1] (setting [16]) and in assay [1] (measured here: PEO4 Z-AUC) were -0.722 (inactive), 0.489 and -0.557, respectively. Moreover, the z-score in assay [2] (setting [17]) is 0.0433; in assay [2] (setting [18]), 0.823; in assay [2] (setting [19]), 0.151.
With `Cc1n[nH]c(C)c1Cc1sc2c(c1C(=O)N1C[C@H](O)CO1)c(=O)n(C)c(=O)n2CC(C)C`, the Z-AUC in assay [1] is -0.106 (inactive); in assay [1] (setting [16]), -0.977; in assay [1] (measured here: PEO4 Z-AUC), -0.228. The results for the z-score in [2] (setting [17]), in assay [2] (setting [18]) and in assay [2] (setting [19]) were 0.549, 0.656 and 0.704, respectively.
Turning to `O=C(O)[C@@H](c1ccc(OCc2ccc3ccccc3n2)cc1)C1CCCC1`, the Z-AUC is 1.02 (inactive) in [1], 0.403 in [1] (setting [16]) and 0.552 in assay [1] (measured here: PEO4 Z-AUC). Further, the results for the z-score in assay [2] (setting [17]), in assay [2] (setting [18]) and in assay [2] (setting [19]) were 0.431, 0.636 and 0.202, respectively.
`Oc1ccc(C2CNCCc3c2cc(O)c(O)c3Cl)cc1` (stereo unspecified): the Z-AUC in assay [1] is 1.23 (inactive); in assay [1] (setting [16]) it was 1.1; in [1] (measured here: PEO4 Z-AUC), 1. For the same compound, the z-score in assay [2] (setting [17]) was 0.257; in [2] (setting [18]), 0.218; in assay [2] (setting [19]), 0.231. The Potency entry in assay [4], in assay [6], in assay [15], in assay [7], in assay [8] and in [9] was “inactive” in each case. Further, the Potency result in [10], in [11], in assay [12] and in [13] was “inactive” each time. Further, in assay [14], the compound was called inactive.
For the compound `CC(C)(C)OC(=O)CN(Cc1ccc(Cl)cc1)Cc1ccc([N+](=O)[O-])s1`, the Z-AUC in assay [1] was 0.709 (inactive); in assay [1] (setting [16]) it was 0.527; in assay [1] (measured here: PEO4 Z-AUC), 0.345. In addition, the results for the z-score in assay [2] (setting [17]), in assay [2] (setting [18]) and in assay [2] (setting [19]) were 0.406, 0.354 and 0.158, respectively.
Turning to `NC(=O)c1ccc(I)c([N+](=O)[O-])c1`, the Z-AUC in assay [1] was 1.56 (inactive); in [1] (setting [16]), 1.77; in [1] (measured here: PEO4 Z-AUC), 1.61. The z-score in [2] (setting [17]) was 0.172; in assay [2] (setting [18]), 0.616; in [2] (setting [19]) it was -0.107.
Take `CCc1ccc(CCOc2ccc(CC3SC(=O)NC3=O)cc2)nc1` (stereo unspecified): the Z-AUC was 0.827 (inactive) in assay [1], 0.268 in [1] (setting [16]) and 0.973 in assay [1] (measured here: PEO4 Z-AUC). The z-score is 1.53 in assay [2] (setting [17]), 0.584 in assay [2] (setting [18]) and 0.551 in [2] (setting [19]). The figures for the activity, negative = inhibition in assay [3] (parasite line A) and in assay [3] (parasite line B) were 8.32% (inactive) and 6.57% (inactive), respectively. For the same compound, the Potency result in assay [4], in assay [5], in [6], in assay [15], in [7] and in [8] was “inactive” in each case. Also, the Potency entry in assay [9], in assay [10], in assay [11], in [12] and in assay [13] was “inactive” each time. The compound was called inactive in assay [14].
Turning to `CC(C)(Sc1ccc(CCN(CCCCC2CCCCC2)C(=O)NC2CCCCC2)cc1)C(=O)O`, the figures for the Z-AUC in assay [1], in [1] (setting [16]) and in assay [1] (measured here: PEO4 Z-AUC) were 1.3 (inactive), 1.26 and 1.25, respectively. Also, the z-score in assay [2] (setting [17]) worked out at 0.806; in [2] (setting [18]), 0.0749; in [2] (setting [19]) it was 0.555.
